VP16 counter: counter-screen for ROR gamma inhibitors: Gal4-VP16 reporter; Drosophila S2 Gal4-VP16 UAS-luciferase, luminescence, 20 h; Potency, µM (doses to about 53.6 µM), most hits filed as inhibitors; 310,000 tested, 3.5% active;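 note: Gal4-VP16 expression switched on by copper sulfate through the metallothionein promoter; nearly all actives have a fitted effect of over 50% in size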
ALOX12 inh: inhibitors of human 12S-lipoxygenase ALOX12 | P18054 | AID 1671190 | Potency, µM (top dose mostly 108 µM), actives largely listed as inhibitors | 580,000 tested, 1.1% active | purified 12hLO, xylenol orange hydroperoxide absorbance
Target sequence (P18054 whole entry, looked up): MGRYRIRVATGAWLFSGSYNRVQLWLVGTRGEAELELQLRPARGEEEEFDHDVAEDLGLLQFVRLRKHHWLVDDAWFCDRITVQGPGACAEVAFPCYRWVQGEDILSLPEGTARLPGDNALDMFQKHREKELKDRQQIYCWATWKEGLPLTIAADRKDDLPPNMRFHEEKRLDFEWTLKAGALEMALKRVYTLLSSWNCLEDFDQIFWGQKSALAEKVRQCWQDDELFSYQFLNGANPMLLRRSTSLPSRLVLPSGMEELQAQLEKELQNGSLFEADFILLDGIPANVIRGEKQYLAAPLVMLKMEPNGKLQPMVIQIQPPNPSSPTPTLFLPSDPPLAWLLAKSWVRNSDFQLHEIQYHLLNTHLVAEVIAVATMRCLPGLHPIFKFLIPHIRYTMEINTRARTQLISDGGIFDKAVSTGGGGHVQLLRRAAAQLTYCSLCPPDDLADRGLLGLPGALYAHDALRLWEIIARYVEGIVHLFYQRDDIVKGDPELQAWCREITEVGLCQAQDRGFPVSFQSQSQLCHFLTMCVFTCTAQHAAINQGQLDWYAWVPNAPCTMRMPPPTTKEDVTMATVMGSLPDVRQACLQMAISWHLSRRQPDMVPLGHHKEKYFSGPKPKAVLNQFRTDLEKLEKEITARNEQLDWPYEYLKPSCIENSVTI
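Purified human 12hLO at 150 nM in 25 mM Hepes, 0.01% Triton X-100, pH 7.0, preincubated 15 min at room temperature with compound. Reaction started with 40 uM arachidonic acid, 30 min at room temperature. Hydroperoxide measured by Fe-xylenol orange, 573/405 nm absorbance ratio.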
DT40 TDP1 CPT: growth inhibition of DT40 Tdp1-/-;hTDP1 cells with camptothecin (screen for TDP1 inhibitors); chicken DT40 Tdp1-/-;hTDP1 cells + 20 nM CPT, ATP luminescence, 48 h; Potency, µM (doses to about 46.2 µM), actives largely listed as inhibitors; 420,000 tested, 12% active; AID 686979; note: nearly all actives have a fitted effect of over 55% in size
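Cell growth measured by CellTiter-Glo luminescence after a minimum 48 h, 37 C compound exposure with 20 nM CPT in Tdp1-knockout DT40 cells stably expressing hTDP1, seeded 400/well; qHTS titration format.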
ELG1 DNA repair: inhibitors of ELG1-dependent DNA repair in HEK293T cells | HEK293T ELG1-luciferase reporter, luminescence, 16 h; DNA damage induced by 5-fluorouridine | Potency, µM (series often up to 46.1 µM), hits mostly inhibitors | 330,000 tested, 2.3% active; note: nearly all actives have a fitted effect of over 55% in size
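5-Fluorouridine DNA damage + compound/DMSO, 2,000 cells/well, 16 h, 37 °C/5% CO2. ONE-Glo, 30 min RT, luminescence. Readout = decrease in reporter signal.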
RORgamma inh: inhibitors of mouse ROR gamma transcriptional activity; Potency, µM (top dose mostly 53.6 µM), usual class: inhibitors; P51450; 310,000 tested, 5.4% active; Drosophila S2 Gal4-RORgamma UAS-luciferase reporter, 20 h; note: nearly all actives have a fitted effect of over 60% in size
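Stable Schneider cell line, Gal4 DNA-binding domain fused to ROR gamma, UAS-luciferase. Cmpd 1 hr RT → CuSO4 700 uM final → 20 hr RT → luciferase reagent 10 min → luminescence.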
DT40 TDP1 no CPT: qHTS for Inhibitors of human tyrosyl-DNA phosphodiesterase 1 (TDP1): qHTS in cells in absence of CPT; 420,000 tested, 15% active; Potency, µM (titrated, usually from 46.2 µM), actives largely listed as inhibitors; AID 686978, 2013; DT40 Tdp1-/- hTDP1 cells, no CPT, ATP luminescence, 48 h; note: nearly all actives have a fitted effect of over 55% in size
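DT40 Tdp1-/-;hTDP1 cells, no CPT (DMSO vehicle only), 400 cells/well; compounds pin-transferred; ≥48 hr, 37 °C; CellTiter-Glo 30 min RT dark, luminescence read.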
A number is an active result; – = inactive; ? = inconclusive; · = not tested or not shown; [ ] = remark or other dose. Shown are actives, neighbours in structure and some others; about 15% of the full set was active somewhere. Calls come from the whole dose curve; as a rule, active = well fitted curve in the direction sought with a large enough effect; inconclusive = small, poorly fitted or top-dose-only effect, or another doubt; inactive = no such curve, though single readings can be large; an effect the other way counts as inactive or inconclusive.

SMILES | VP16 counter | ALOX12 inh | DT40 TDP1 CPT | ELG1 DNA repair | RORgamma inh | DT40 TDP1 no CPT
CS(=O)(=O)c1ccc(C(=O)OCC(=O)NC(=O)C2COc3ccccc3O2)cc1[N+](=O)[O-] (configuration not stated) | · | ? | 16µM | ? | · | 18µM
CCOC(=O)C1=C(c2ccccc2)OC(N)=C(C#N)C1c1ccncc1 (configuration not stated) | ? | ? | 23.1µM | – | ? | ?
Cc1ccc(S(=O)(=O)Cc2nc(-c3ccc(C(=O)NCCN(C)C)cc3)oc2C)cc1 | · | – | · | · | · | ·
CC(C)(C)C(=O)c1c(N)[nH]c(C(=O)c2ccccc2)c1-c1ccccc1 | · | – | · | · | · | ·
CCOC(=O)c1cc(-c2ccc3c(c2)OCCO3)nc2c1c(C)nn2CCC#N | – | – | ? | 6.51µM | – | 11.6µM
CC(C)(CNC(=O)c1sc2cc(Cl)ccc2c1Cl)N1CCOCC1 | · | – | 16µM | ? | · | 16µM
Nc1c(N(CCC2=CCCCC2)C(=O)Cc2ccc(F)cc2)c(=O)[nH]c(=O)n1Cc1ccccc1 | · | – | ? | – | · | ?
C=CCc1ccc(OCCOc2cccc(OC)c2)c(OC)c1 | · | – | · | · | · | ·
CC1=C(C(=O)N(C)C)CC(CC(=O)NC2CC2)C(=O)N1CCC1=CCCCC1 (configuration not stated) | · | ? | – | · | · | –
COc1ccc(C(=O)NCCc2noc(-c3cccnc3)n2)cc1OC | · | – | · | · | · | ·
FC(F)(F)c1ccccc1Cc1c(-c2ccc(Cl)cc2)nc2ccc(Br)cn12 | · | 40µM | ? | · | · | ?
COc1ccccc1CNc1nc(C)c(C(C)=O)s1 | – | ? | 21µM | – | ? | 16µM
Cc1ccccc1Nc1nc(NC2CCCCC2)nc2c1cnn2C | · | – | · | · | · | ·
O=C(Nc1ccc2nc(SCC(=O)N3CCc4ccccc43)sc2c1)c1cccc(F)c1 | · | – | 3.7µM | · | · | 4.1µM
Nc1ncnc2c1ncn2[C@@H]1O[C@H](COP(=O)(O)OP(=O)(O)CP(=O)(O)O)[C@@H](O)[C@H]1O | · | 16µM | – | · | · | –
Cc1ccc(C)c(N/C=C/C(=O)c2ccc(Cl)cc2Cl)c1 | · | – | · | · | · | ·
CCCCc1c(-c2ccccc2OC)ncn1CCc1ccccc1OC | · | – | 12µM | · | · | 8.2µM
O=C(Nc1ccc(S(=O)(=O)NC2=NCCCCC2)cc1)c1ccco1 | – | – | – | – | – | –
Cc1ccc(-n2c(SCC(=O)NCC3CCCO3)nc3n[nH]c(C)c3c2=N)cc1Cl (configuration not stated) | · | – | 9.2µM | ? | –[0.365 µM] | 9.2µM
O=C(Cn1c(=O)c(CCC(=O)NC2CC2)nc2ccccc21)Nc1cccc(C(F)(F)F)c1 | · | – | · | · | · | ·
[O-]/C(=C(\C(=S)Nc1cccc2ccccc12)[n+]1ccccc1)c1ccc(OC(F)F)cc1 | – | – | ? | ? | – | 20.6µM
Cc1cccc(C)c1NC(=O)CCCSc1nnc(-c2ccc(Cl)cc2)n1-c1ccccc1 | – | – | 23.1µM | 20.6µM | ? | 16.4µM
CCCCN1CC(COCc2ccccc2)Oc2cccc(N3CCCC3)c2S1(=O)=O (configuration not stated) | · | – | ? | · | · | 16.4µM
Cc1ccc2[nH]cc(CCNC3CC(=O)N(c4ccc(F)cc4)C3=O)c2c1 (configuration not stated) | · | – | · | · | · | ·
O=c1oc2ccc(Br)cc2cc1-c1nc(-c2ccccc2)cs1 | · | – | · | · | · | ·
SMILES | VP16 counter | ALOX12 inh | DT40 TDP1 CPT | ELG1 DNA repair | RORgamma inh | DT40 TDP1 no CPT
CCOC(=O)c1c(NC(=O)CSc2cn(CCNC(=O)c3ccccc3OC)c3ccccc23)sc2c1CCC2 | · | – | ? | · | · | ?
O=C(NC1CCCCC1)c1ccc(CSc2nc3ccncc3n2Cc2ccccc2)cc1 | · | – | ? | · | · | 21µM
O=C(NC1CCCCC1)c1ccc2c(c1)N(Cc1ccc(Cl)cc1)C(=O)c1ccccc1S2(=O)=O | · | – | – | · | · | –
CC(C)(C)NC(=S)N/N=C/c1cccnc1 | 10µM | ? | 15µM | – | 5.6µM | 26µM
CCC(=O)N1CCC2(CC1)c1[nH]c3ccccc3c1CCN2C | · | – | · | · | · | ·
Cc1csc2nc(-c3cccc(NC(=O)c4c(F)cccc4F)c3)cn12 | · | – | 23.1µM | · | · | 23.1µM
CN1/C(=C\C=C(/C#N)C(=O)Nc2ccccc2F)C(C)(C)c2ccccc21 | – | – | – | – | – | –
